Bioassay records deposited in PubChem by National Center for Advancing Translational Sciences (NCATS).
Methyltransferases: Primary Screen for Target Class Profiling of Small Molecule Inhibitors of Methyltransferases | calls only at 40 µM | 3.9% of 25,000 active | purified enzyme, MTase-Glo SAH luminescence; stronger effect = lower value; call rule not given here
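Each enzyme was assayed with SAM and its substrate. SAH formation detected by MTase-Glo luminescence; single-point 40 uM screen[…].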
MTase-Glo ctr: Counterscreen for Target Class Profiling of Small Molecule Inhibitors of Methyltransferases; shares compounds with Methyltransferases; MTase-Glo coupled enzymes, SAH conversion luminescence, no MTase; Potency, µM (highest dose often 57.3 µM), hits mostly inhibitors; 6% of 180 active; AID 1745851, 2022; active means well fitted inhibition curve with a large enough effect; inconclusive means small, poorly fitted or top-dose-only effect
Calls only; – = inactive; ? = inconclusive; + = active, no number. This excerpt belongs to a sample that is enriched for hits.

SMILES	Methyltransferases	others
CCOC(=O)Cc1ccc(NC(=O)N2Cc3ccccc3-n3cccc3C2C(C)C)cc1 (stereo not given)	–
CCOc1ccc(C2c3cccn3-c3ccccc3CN2C(=O)NCCC(C)C)cc1 (stereo not given)	–
CCOc1ccccc1NC(=O)N1Cc2ccccc2-n2cccc2C1c1cccs1 (stereo not given)	–
CCCN1CCO[C@H]2c3cc(O)ccc3OC[C@@H]21	–
CC(=O)NC[C@H]1C[C@@H]2CCN1C[C@@H]2c1cc(-c2ccc3ccccc3c2)nn1C	+	MTase-Glo ctr=?
CCC1c2cccn2-c2ccccc2CN1C(=O)Nc1cc(C)ccc1OC (stereo not given)	–
COc1ccc(-c2cc([C@H]3CN4CC[C@H]3C[C@@H]4CN)nc(C)n2)cc1OC	+	MTase-Glo ctr=–
CNC(=O)c1cc(C#N)cc(C)c1NC(=O)c1cc(Br)nn1-c1ncccc1Cl	–
CNC1CCc2ccccc21 (stereo not given)	+	MTase-Glo ctr=–
CN1C(=O)N(c2ccc(C#N)c(C(F)(F)F)c2)C(=O)[C@@]1(CO)c1ccccc1	–
Cc1ccc(C2c3cccn3-c3ccccc3CN2C(=O)Nc2ccc3c(c2)OCCO3)cc1 (stereo not given)	–
Cc1ccc(C)c(NC(=O)N2Cc3ccccc3-n3cccc3C2c2ccc(Cl)cc2)c1 (stereo not given)	–
COc1ccc(C2c3cccn3-c3ccccc3CN2C(=O)Nc2ccc(F)cc2)cc1 (stereo not given)	–
CCC1c2cccn2-c2ccccc2CN1C(=O)Nc1ccc(F)cc1F (stereo not given)	–
C[C@@H](CN1CCC(n2c(=O)[nH]c3cc(Br)ccc32)CC1)NC(=O)[C@@H]1C[C@H]1c1ccccc1	–
COc1cc(NC(=O)N2Cc3ccccc3-n3cccc3C2C)cc(OC)c1 (stereo not given)	–
CN1c2cccnc2CNCC[C@H]1CO	–
COc1ccc(-c2cc([C@H]3CN4CC[C@H]3C[C@@H]4COC(=O)NC3CCCCC3)nc(C)n2)cc1	–
Cc1cccc(C2c3cccn3-c3ccccc3CN2C(=O)NCCc2ccccc2)c1 (stereo not given)	–
CCOCCCNC(=O)N1Cc2ccccc2-n2cccc2C1c1ccc(SC)cc1 (stereo not given)	–
CNc1ccc2oc(C[C@H]3O[C@@]4(CC[C@H]3C)O[C@H]([C@H](C)C(=O)c3ccc[nH]3)[C@H](C)C[C@H]4C)nc2c1C(=O)O	+
COc1cccc(CNC(=O)N2Cc3ccccc3-n3cccc3C2c2ccc(C)cc2)c1 (stereo not given)	–
C/C=C(\C)C(=O)O[C@H]1[C@H](OC(C)=O)[C@]2(CO)[C@H](O)[C@H](O)[C@]3(C)C(=CCC4[C@@]5(C)CC[C@H](O[C@@H]6O[C@H](C(=O)O)[C@@H](O)[C@H](O[C@@H]7OC[C@H](O)[C@H](O[C@@H]8OC[C@H](O)[C@H](O)[C@H]8O)[C@H]7O)[C@H]6O[C@@H]6O[C@H](CO)[C@@H](O)[C@H](O)[C@H]6O)C(C)(C)C5CC[C@]43C)[C@@H]2CC1(C)C (stereo not given in full)	–
Cc1ccc(C)c(NC(=O)N2Cc3ccccc3-n3cccc3C2c2ccccc2)c1 (stereo not given)	–
CO[C@@H]1[C@@H](O)[C@@H](O[C@H]2CC[C@]3(C=O)C4CC[C@]5(C)[C@@H](C6=CC(=O)OC6)CC[C@]5(O)[C@@H]4CC[C@H]3C2)O[C@@H](C)[C@H]1O[C@@H]1O[C@H](CO[C@@H]2O[C@H](CO)[C@@H](O)[C@H](O)[C@H]2O)[C@@H](O)[C@H](O)[C@H]1O (stereo not given in full)	–
SMILES	Methyltransferases	others
CC(C)[C@@H](CN1CC[C@@](C)(c2cccc(O)c2)[C@@H](C)C1)NC(=O)[C@H]1Cc2ccc(O)cc2CN1	–
CN1CCc2cc(O)cc3c2[C@H]1Cc1ccc(O)c(O)c1-3	+
Cn1nc(-c2ccc(F)cc2)cc1[C@H]1CN2CC[C@H]1C[C@@H]2CNC(=O)c1cccs1	–
O=C(Nc1ccc2c(c1)OCCO2)N1Cc2ccccc2-n2cccc2C1c1cc(F)cc(F)c1 (stereo not given)	–
Cc1ccc(NC(=O)N2Cc3ccccc3-n3cccc3C2C(C)C)cc1Cl (stereo not given)	–
CCOc1ccccc1NC(=O)N1Cc2ccccc2-n2cccc2C1c1ccc(F)cc1 (stereo not given)	–
CCOc1ccc(C2c3cccn3-c3ccccc3CN2C(=O)Nc2ccccc2C(F)(F)F)cc1 (stereo not given)	–
COc1ccc(NC(=O)N2Cc3ccccc3-n3cccc3C2c2ccc(SC)cc2)cc1 (stereo not given)	–
CN(CCc1ccccn1)C[C@H]1CN2CC[C@H]1C[C@@H]2CNC(=O)Nc1ccsc1	+	MTase-Glo ctr=–
COc1ccc(C2c3cccn3-c3ccccc3CN2C(=O)Nc2ccccc2C)cc1OC (stereo not given)	–
